Several values for one entry are separate records, joined by “and”; a condition that tells them apart may be missing. Equal entries are not always repeated. About 83,000 compounds went through this panel and 20% of them were active in at least one assay; those are over-represented in the sample as a whole.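 Percent growth is the endpoint: 0 to 100 indicates growth inhibition (40 means 60% inhibition), 0 means no net growth, and negative values indicate cell death.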 Activity calls are given as the source filed them. Rule for the calls: active = growth percent below 10; inactive = the rest.

The text below walks through data of PubChem BioAssay (NCI).

The assay deals with MDA-MB-468 breast. Description: NCI-60 one-dose screen, 48 h (100 = growth as untreated, 0 = no growth, -100 = all killed). The settings on record: 10 µM unless noted.
For `O=C(/C=C/c1cc2ccccc2[nH]c1=O)/C=C/c1cc2ccccc2[nH]c1=O`, the growth was -31.7% (active).
For `O=C(/C=C/c1cccs1)Nc1ncc(Cc2ccc(Cl)c(Cl)c2)s1`, the growth was 58.2% (inactive).
Under `NC(CSC(c1ccccc1)(c1ccccc1)c1cccc2ccccc12)C(=O)O` (stereo not given) stands 86% (inactive).
To `Oc1[nH]c2ccccc2c1N=Nc1nnc2n1N=C(c1ccccc1)CS2` belongs 104% (inactive); to `CCC(CCCN(CC)CCc1ccccc1)OC(=O)c1cc(OC)c(OC)c(OC)c1` (stereo not given), 93.1% (inactive).
Under `CCCSc1nc(Nc2ccc(/C(C)=N\NC(N)=S)cc2)c(C#N)c(-c2ccc(OC)cc2)n1` stands 93.1% (inactive); under `Nc1c(S(=O)(=O)O)cc(Br)c2c1C(=O)c1ccccc1C2=O`, 102% (inactive) and 107% (inactive); under `CN1CCN(C(=O)[C@]2(C)CC[C@]3(C)CC[C@]4(C)C(=CC(=O)[C@@H]5[C@@]6(C)CCC(=O)NC(C)(C)[C@@H]6CC[C@]54C)[C@@H]3C2)CC1`, 101% (inactive).
As for `O=c1[nH]c([C@@H]2CCCN2)nc2c1oc1ccc(Cl)cc12`, the growth is 33.6% (inactive).
To `CC(C)Sc1nc(-c2ccccc2)c(C#N)c(N2CCOCC2)n1` belongs 80.9% (inactive); to `O=C(COc1ccc(/C=C2\Cc3ccc(Cl)cc3C2=O)cc1)Nc1nccs1`, 98.8% (inactive); to `CN(C)Cc1ccc(O)c(C(=O)O)c1`, 106% (inactive).
To `O=C(Nc1nc2ccc(C(=O)N3CCN(/C=C/c4ccccc4)CC3)cc2s1)c1ccc(NCCc2ccccc2)c([N+](=O)[O-])c1` belongs 22.6% (inactive).
Under `Cc1ccc(-c2nc(C#N)c(S(=O)(=O)N(C)CCO)o2)cc1` stands 46.1% (inactive); under `O=C1/C(=C/c2ccc(Cl)cc2)SC(=Nc2ccc(Cl)cc2)N1Cc1nc2ccccc2[nH]1`, 78.6% (inactive).
On to `CC(C)c1ncc(CO)n1Cc1c(Cl)cccc1Cl`, for which the growth is 97.5% (inactive).
Under `Nc1ccccc1SC1CC(=O)N(c2cccc3ccccc23)C1=O` (stereo not given) stands 87% (inactive).
To `CCc1nc2ccccc2[nH]1` belongs 109% (inactive); to `COc1ccc(-c2nc3ccccn3c2/C=C/C(=O)c2cc(OC)c(OC)c(OC)c2)cc1OC`, 8.94% (active); to `CN1CCN(Cc2ccc(NC(=O)c3cncc(C#Cc4cnccc4C(F)(F)F)c3)cc2C(F)(F)F)CC1`, 84.4% (inactive).
Under `COc1ccc(C(=NN=C(N)N)c2ccc(OC)cc2)cc1` stands -17.7% (active).
Turning to `CCN(CCCNC(=O)Cc1cc(=O)oc2cc(N(C)C)ccc12)CCNc1ccnc2cc(Cl)ccc12`, the growth is 52% (inactive).
Regarding `C[C@H]1[C@H](C)CC[C@]2(C(=O)NCCNCCN)CC[C@]3(C)C(=CC[C@@H]4[C@@]5(C)CCC(=O)C(C)(C)[C@@H]5CC[C@]43C)[C@H]12`, the growth is 34% (inactive).
Under `CCN(c1ccccc1)S(=O)(=O)c1cc([N+](=O)[O-])ccc1Cl` stands -4.6% (active); under `C/C=C/C/C=C/[C@H](C)C[C@H](O)[C@@H]1C[C@@H]2O[C@H]2/C=C/[C@H](O)[C@@H](O)/C=C/C[C@H](C)CC(=O)O1`, 99.5% (inactive); under `CN1C(=O)N(C)C2C1NN=c1s/c(=C\C=C\c3ccccc3)c(=O)n12` (stereo not given), 13.9% (inactive).
For `COc1cccc(NC(=O)[C@H](C(C)C)n2c(=O)[nH]c3ccccc3c2=O)c1`, the growth was 101% (inactive).
Under `COc1cc(-c2nn(-c3cccc(NC(=O)CCN4CCN(Cc5ccccc5)CC4)c3)cc2-c2ccncc2)ccc1Cl` stands 1.17% (active); under `C(=N\OCCc1ccccc1)/c1ccccn1`, 112% (inactive) and 107% (inactive); under `Cc1ccc(-c2cn(C/C=C3\C=CN(S(=O)(=O)c4ccccc4)CC3)nn2)cc1`, 86.8% (inactive).
To `NC(=O)c1ccc(-c2c3ccccc3cc3c2ccc2ccccc23)cc1` belongs -11.3% (active).
To `COc1ccc(/C=N/NC(=O)c2cn(C3CC3)c3c(OC)c(N4CC5CCCNC5C4)c(F)cc3c2=O)cc1` (stereo not given) belongs 89.4% (inactive); to `CC(=O)c1cc(C(=O)c2ccc3c(c2)Sc2ccccc2N3)c2c(C)cc(C)cn12`, 14% (inactive); to `O=C1/C(=C/c2ccccc2)CCc2nc3ccccc3c(/C=C/c3ccc(Cl)cc3)c21`, 83.5% (inactive).
For the compound `Nc1ccc(S(=O)(=O)Nc2ccnn2-c2ccccc2)cc1`, the growth is 107% (inactive).
As for `C[C@@H]1C=C2C(=O)O[C@@H]3CC[C@H](C1)[C@]23O`, the growth was 11.4% (inactive).
`O=C(c1ccccc1)C(Br)C(Br)c1ccccc1` (stereo not given): the growth is 72.3% (inactive).
Under `Cn1cccc1/C=C1/SC(=S)N(CCc2ccc(O)cc2)C1=O` stands 10.3% (inactive); under `CCN(CC)CC(C)Nc1ccc(C)c2sc3ccccc3c(=O)c12` (stereo not given), 57.7% (inactive); under `CCCCCCCCCCCC(=O)OC(C)C(=O)Nc1ccccc1` (stereo not given), 111% (inactive).
